A selection: hits, their analogues and other compounds. The true share with any hit is near 15%.
Pf growth 96h: Primary qHTS for delayed death inhibitors of the malarial parasite plastid, 96 hour incubation | AID 504834, 2011 | P. falciparum luciferase reporter growth, 96 h | Potency, µM (series often up to 28.7 µM), without a hit: top-dose activity change, negative = inhibition, actives largely listed as inhibitors | 320,000 compounds, 6.9% hits; also: potency is read from the fitted curve at half-maximal effect; % is scaled to controls: 0 for no effect and ±100 for the full control effect
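Plates of compound plus infected erythrocytes (2% hematocrit, 0.05% parasitemia final) incubate 96 hours, 37 C, 5% CO2. Detection reagent added; reduced luminescence from the parasites' luciferase reporter flags inhibition.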
Sm TGR block: qHTS Assay for the Inhibitors of Schistosoma Mansoni Peroxiredoxins; Schistosoma mansoni thioredoxin glutathione reductase (TGR), Q962Y6; 360,000 compounds, 3% hits; purified TGR, DTNB reduction, TNB absorbance 405 nm; Potency, µM (doses to about 114 µM), without a hit: at the highest dose activity change, negative = inhibition, actives largely listed as inhibitors; also: potency is read from the fitted curve at half-maximal effect; % is scaled to controls: 0 for no effect and ±100 for the full control effect; nearly all actives have a fitted effect of over 60% in size
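First, TGR (20 nM dispensed) and NADPH were mixed with compound. Second, a 15 min room-temperature incubation followed. Third, further NADPH and then DTNB were added to start the reaction. Finally, TNB absorbance was monitored kinetically.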
HCMV antiviral: qHTS Assay for inhibitors of the human cytomegalovirus (HCMV) | HFF cells, HCMV-luciferase reporter, 72 h; hits give low values | activity change, negative = inhibition, % at 57.5 µM | 410,000 compounds, 4.5% hits; in the data active = activity change below about -60%; inconclusive = no clear call, values can overlap the other calls; inactive = above about -39%; also: % is scaled to controls: 0 for no effect and ±100 for the full control effect
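Compounds were evaluated in HFFs infected with an HCMV luciferase reporter virus (MOI 1 PFU/cell). Luciferase in lysates collected 72 h post infection served as the replication measure.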
HCV inh: qHTS Assay for Inhibitors of Hepatitis C Virus (HCV); 340,000 compounds, 3.4% hits; Potency, µM (series often up to 41.8 µM), inactives show at the top dose activity change, negative = inhibition, usual class: inhibitors; Huh7.5.1 HCVcc-Cre infection, luciferase reporter, 44 h; also: potency is read from the fitted curve at half-maximal effect; % is scaled to controls: 0 for no effect and ±100 for the full control effect
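Cells seeded at 1,000/well and cultured 4 h, then compounds added followed by HCVcc-Cre virus (~0.5 moi). After 44 h further culture, luciferase substrate was added, plates held 15 min at room temperature, and luminescence read for 15 sec.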
Pf growth 48h: Primary qHTS for delayed death inhibitors of the malarial parasite plastid, 48 hour incubation | P. falciparum luciferase growth in erythrocytes, 48 h | Potency, µM (top dose mostly 28.7 µM), for inactives: at the highest dose activity change, negative = inhibition, most hits filed as inhibitors | 310,000 compounds, 5.9% hits | AID 504832, 2011; also: potency is read from the fitted curve at half-maximal effect; % is scaled to controls: 0 for no effect and ±100 for the full control effect
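Firefly luciferase activity from engineered P. falciparum reports growth; inhibitors lower the luminescent signal. Cultures contained 2% hematocrit erythrocytes at 0.1% final parasitemia.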
SARS PLpro yeast: qHTS of Yeast-based Assay for SARS-CoV PLP. S. cerevisiae expressing SARS-CoV PLpro, growth rescue. Potency, µM (highest dose often 32.9 µM), for the others: top-dose activity, positive = growth rescue, usual class: activators. 330,000 compounds, 0.19% hits; calls by dose curve; also: potency is read from the fitted curve at half-maximal effect; 0% is about no effect; nearly all actives have a fitted effect of over 55% in size
* = called active by the depositor; ? = inconclusive; / = not tested or not shown; [ ] = another dose, or the depositor's remark. Unless noted, calls follow the shape of the dose curve; as a rule, active = well fitted curve in the direction sought with a large enough effect; inconclusive = small, poorly fitted or top-dose-only effect, or another doubt; inactive = no such curve, though single readings can be large; an effect the other way counts as inactive or inconclusive.

SMILES	Pf growth 96h	Sm TGR block	HCMV antiviral	HCV inh	Pf growth 48h	SARS PLpro yeast
Cc1cc(C)n(Cc2ccc(C(=O)O)cc2)n1	-17.6%	6.4%	-64.8*	4.8%	/	1.0%
CC(C)(C)OC(=O)N1CCN(C(=O)c2[nH]cnc2C(=O)Nc2ccc(Cl)cc2)CC1	/	/	-23.9	0.2%	/	3.1%
Cc1ccc(OCCC(=O)OCc2csc(CC(=O)Nc3ccccc3C)n2)cc1	-20.8%	5.6%	26.9	11.8%	-23.8%	-9.2%
O=C(CCn1c(=O)c2cccn2c2cccnc21)N1CCN(c2ccc(Cl)cc2)CC1	/	-0.2%	?	/	/	/
CCNc1nc(NCC)nc(N(C#N)CCOc2ccccc2)n1	5.22µM*	/	24.3	-5.5%	?	-2.1%
COc1ccc(CN2CC[C@H]3C=CC[C@@H](C(=O)Nc4ccc(Cl)c(C(F)(F)F)c4)[C@H]3C2=O)cc1OC	/	/	29.6	?	/	/
O=C(c1ccc([N+](=O)[O-])cc1)N(Cc1ccc(Br)cc1)N1C(=O)CCCC1=O	-13.0%	-2.9%	2.8	?	/	4.7%
Cc1ccccc1C(=O)Nc1cc(C(F)(F)F)ccc1-n1cncn1	12.1%	-10.5%	-15.6	?	?	3.5%
COc1ccc(OCc2ccc(-c3nc(C#N)c(N4CCC(C)CC4)o3)o2)cc1	/	6.0%	-15.3	/	/	/
O=C(Nc1ccccc1)Nc1ccc(S(=O)(=O)N2CCCCC2)cc1	-12.2%	-0.1%	-13.5	-4.9%	?	-22.9%
Cc1ccc(S(=O)(=O)c2nnn3c2nc(NCc2ccccc2)c2sccc23)cc1	/	2.4%	?	/	/	/
COc1ccc(OC)c(/C=N/NC(=O)c2cc3c(OC)cc(OC)cc3[nH]2)c1	?	2.7%	34.8	25.1µM*	?	-0.7%
CCOC(=O)c1c(C)[nH]c(C(=O)OCc2c(C)noc2C)c1C	?	5.6%	-32.8	11.2µM*	?	-13.2%
C=CCn1c(N)cc(=O)nc1SC(C)C(=O)Nc1ccc(C(=O)OCC)cc1 (configuration not stated)	15.2%	2.6%	-19.8	25.7%	4.15µM*	0.1%
Cc1ccc(NC(=O)CCC(=O)N/N=C/C=C/c2ccccc2)cc1	156.1%	0.8%	27.1	-2.8%	-12.6%	4.9%
COc1cc(/C=C2/NC(=O)N(CC(=O)Nc3cccc(C)c3)C2=O)ccc1OCC(N)=O	-15.8%	/	-22.2	10µM*	?	0.1%
Cc1cc(C)cc(OCCCn2c(-c3ccc(Cl)cc3)nc3ccccc3c2=O)c1	/	-5.3%	19.5	/	/	/
CCOc1ccc2nc(C)cc(Nc3cccc([N+](=O)[O-])c3)c2c1	1.04µM*	-8.3%	-97.0*	?	1.65µM*	-1.0%
CS(=O)(=O)c1ccc(-n2nnc3ccccc32)c([N+](=O)[O-])c1	-16.5%	-1.2%	-0.5	-11.0%	-18.8%	1.8%
O=c1c2oc3ccccc3c2n(Cc2cccc(C(F)(F)F)c2)c(=O)n1Cc1ccc2c(c1)OCO2	/	13.2%	-22.6	/	/	/
CCOC(=O)N1CCC(N2Cc3cccc(C(=O)O)c3C2=O)CC1	11.5%	2.7%	14.7	19.9%	-0.8%	2.7%
Cn1c(NCc2ccco2)nc2c1c(=O)n(Cc1ccc(Cl)cc1)c(=O)n2C	75.5%	?	-27.1	?	9.28µM*	-2.7%
Cc1ccc(S(=O)(=O)c2nnn3c2nc(NC(C)c2ccccc2)c2sccc23)cc1 (configuration not stated)	/	0.0%	-70.8*	/	/	/
C/C(=N\NC(=O)c1ccn(C)n1)c1cccc(NC(=O)c2ccc(C)s2)c1	57.1%	6.6%	14.5	?	94.8%	-34.1%
CSc1cccc(NC(=O)C2CCCN2S(=O)(=O)c2ccc(Br)s2)c1 (configuration not stated)	10.4µM*	8.7%	-29.5	-15.3%	/	-15.0%
SMILES	Pf growth 96h	Sm TGR block	HCMV antiviral	HCV inh	Pf growth 48h	SARS PLpro yeast
CC(=O)OCC1OC(OC2C[C@]3(C)C(CC(O)C4C([C@](C)(CCC=C(C)C)OC5OC(CO)C(O)C(O)C5O)CC[C@]43C)[C@@]3(C)CCC(O)C(C)(C)C23)C(O[C@@H]2OC(C)C(O)C(O)C2O)C(O)C1O (some centres not stated)	/	/	/	28.6%	/	/
CC(C)CCC(C(=O)O)C(C)CC(=O)NC1CCCCC1 (configuration not stated)	-1.4%	40.5%	-13.1	0.2%	4.9%	3.1%
Cc1ccc(CNC(=O)C(=O)NCC(c2cccnc2)N2CCN(c3ccc(F)cc3)CC2)cc1 (configuration not stated)	/	-5.4%	?	/	/	/
CCOc1ccc(NC(=S)N(CCCN2CCOCC2)Cc2cn(C)c3ccccc23)cc1	?	-4.2%	-92.5*	10µM*	?	26.6%
O=C(Nc1cccc2c1CCCC2)c1ccc(Cl)c([N+](=O)[O-])c1	-0.1%	3.3%	-26.0	?	-10.5%	-4.1%
CC(C)(C)C1CCc2nc(NC(=O)Cc3cn4ccsc4n3)sc2C1 (configuration not stated)	/	-13.0%	15.0	22.4µM*	-12.2%	-11.2%
CCN(CC(=O)NCc1ccccn1)S(=O)(=O)c1ccc(Cl)cc1	/	5.6%	-2.6	3.6%	-8.9%	-5.1%
COC(=O)c1ccc(NC(=O)Cn2nnc3ccccc32)cc1	5.22µM*	-11.9%	23.8	1.3%	95.7%	?
O=C(Nc1nc(-c2ccc(Cl)cc2Cl)cs1)c1ccc(OCC2CCCO2)cc1 (configuration not stated)	?	-2.6%	-63.3*	8.91µM*	-21.3%	1.2%
COCCN(C(=O)c1csnn1)C(C(=O)NC1CCCCC1)c1ccc(Cl)cc1 (configuration not stated)	-4.6%	-10.5%	-99.2*	1.9%	-5.2%	-0.5%
O=C(CN1C(=O)/C(=C\c2cccc(Br)c2)Oc2ccccc21)NCCCN1CCOCC1	?	-8.3%	-35.4	6.31µM*	?	-5.0%
Cc1ccc(-n2nc3c(c2NC(=O)c2ccc(S(=O)(=O)N4CCOCC4)cc2)CSC3)c(C)c1	-21.7%	1.4%	/	?	5.86µM*	12.1%
CC1(C)Cc2c(sc3c2c(=N)n(Cc2ccco2)c(=O)n3Cc2ccc(F)cc2)CO1	?	0.0%	-15.1	?	?	-13.3%
CN1CCC(OC(=O)C23CCC(C)(C(=O)O2)C3(C)C)CC1 (configuration not stated)	/	1.8%	-20.2	15.6%	9.9%	0.7%
COc1ccc(N2CCN(C(=O)CSc3nnc4c(C)cc5c(C)cc(C)cc5n34)CC2)cc1	-4.2%	-12.0%	-13.2	?	2.94µM*	1.5%
CCOC(=O)c1cnc2c(OC)cccc2c1Nc1ccc2c(c1)OCCO2	?	-9.6%	-37.4	?	2.33µM*	0.1%
CC1(C)Cc2cccc(Oc3ccc(S(=O)(=O)N4CCCCC4)cn3)c2O1	?	0.7%	-25.1	-16.9%	13.1µM*	-0.7%
COc1ccc(C2CC(c3ccccc3)n3nc(NC(=O)c4cccs4)nc3N2)cc1 (configuration not stated)	-14.9%[5.75 µM]	-8.5%	-11.3	?	?	-0.3%
Cc1cccc(N=N/C(=C\O)C(=O)c2ccc(Br)cc2)c1	26.7%	-0.8%	-77.3*	10µM*	71.4%	-7.7%
CCOCCCn1c(=S)[nH]c2cc(C(=O)NCCN(CC)CC)ccc2c1=O	?	5.4%	36.8	12.6µM*	?	1.2%
Cc1ccc2nc(-c3ccc(Br)cc3)cc(C(=O)NCC3CCCO3)c2c1 (configuration not stated)	/	/	-100.5*	/	/	/
